Shiga toxin inh = Shiga toxin inhibition; Vero cells, Shiga toxin protein synthesis inhibition reporter; inhibition, % at 38.7 µM; hit rate 9.2% among 290,000; in the data active = inhibition mostly above about 28%, no sharp cut-off; inactive = mostly below about 43%; also: 0% is about no effect
Pf growth 96h = P. falciparum growth inhibition at 96 hours | P. falciparum luciferase reporter growth, 96 h | hit rate 6.9% among 320,000 | Potency, µM (series often up to 28.7 µM), for inactives: at the highest dose activity change, negative = inhibition, actives largely listed as inhibitors | AID 504834; also: potency is read from the fitted curve at half-maximal effect; % is scaled to controls: 0 for no effect and ±100 for the full control effect
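Compounds incubated with erythrocytes infected by luciferase-expressing P. falciparum (2% hematocrit, 0.05% parasitemia final) for 96 hours, 37 C in 5% CO2. Growth inhibition scored as decreased luciferase luminescence.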
Pf growth 48h = inhibits P. falciparum growth in the first generation, 48 h; P. falciparum luciferase growth in erythrocytes, 48 h; Potency, µM (series often up to 28.7 µM), for inactives: top-dose activity change, negative = inhibition, actives largely listed as inhibitors; hit rate 5.9% among 310,000; AID 504832; also: potency is read from the fitted curve at half-maximal effect; % is scaled to controls: 0 for no effect and ±100 for the full control effect
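Luciferase-expressing P. falciparum in infected erythrocytes (2% hematocrit, 0.1% parasitemia final) in RPMI 1640/0.5% Albumax were exposed to compound for 48 hours at 37 C, 5% CO2; growth read as luminescence.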
MARV entry inh = inhibitors of Marburg virus binding or cell entry. Potency, µM (doses to about 37.8 µM), without a hit: at the top dose activity change, negative = inhibition, usual class: inhibitors. Marburg virus pseudotyped entry inhibition, cell reporter. hit rate 1.8% among 300,000; calls by dose curve; tested in HEK293 cells; also: potency is read from the fitted curve at half-maximal effect; % is scaled to controls: 0 for no effect and ±100 for the full control effect
LASV entry inh = Lassa virus entry inhibition; Potency, µM (titrated, usually from 37.9 µM), for the others: at the top dose activity change, negative = inhibition, usual class: inhibitors; Lassa virus pseudotype entry inhibition, cell reporter; hit rate 1.2% among 300,000; calls by dose curve; tested in HEK293 cells; also: potency is read from the fitted curve at half-maximal effect; % is scaled to controls: 0 for no effect and ±100 for the full control effect; nearly all actives have a fitted effect of over 50% in size
CHX counter = counter-screen hit for Shiga toxin inhibitors, cycloheximide; cell reporter, cycloheximide protein synthesis inhibition counterscreen; max response, %; hit rate 12% among 300,000; AID 2314; in the data active = max response mostly above about 13%, no sharp cut-off; inactive = mostly below about 14%; also: read at 38.3 µM for the half of the compounds with a filed dose; 0% is about no effect
The depositor's hits bear a star; u = inconclusive; x = no result shown; [ ] = remark or other dose. Compounds with a hit are over-represented: about 19% of the library has one in this group of screens. Unless noted, calls follow the shape of the dose curve; as a rule, active = well fitted inhibition curve with a large enough effect; inconclusive = small, poorly fitted or top-dose-only effect, or another doubt; inactive = no such curve, though single readings can be large or run the other way.

SMILES | Shiga toxin inh | Pf growth 96h | Pf growth 48h | MARV entry inh | LASV entry inh | CHX counter
CC(=O)N/N=C(\C)CCc1ccccc1 | 10 | -6% | 0% | x | x | -1
Cc1sc2nc(CN3CCOCC3)nc(N3CCN(S(=O)(=O)c4ccccc4)CC3)c2c1C | x | u | 9.3µM* | u | -24% | x
Cc1nn(C)c(C)c1CN(C)C(=O)c1nn2c(c1Br)NC(c1cccs1)CC2C(F)(F)F (stereo unspecified) | -7 | 9.3µM* | u | -1% | -3% | -3
CC1(C)Cc2c(cnn2-c2ccc(F)cc2)C(NC(=O)C(C)(C)O)C1 (stereo unspecified) | -11 | -26% | u | x | x | -4
CCN(c1ccc(OC)cc1)S(=O)(=O)c1ccc2c(c1)CC(C)N2C(=O)C1CC1 (stereo unspecified) | 5 | u | u | x | x | 22*
COc1cccc(CN2CCN(Cc3ccc(O)cc3)CC2CCO)c1 (stereo unspecified) | -7 | -7% | 9% | x | x | -2
O=C(N/N=C/c1ccc([N+](=O)[O-])o1)c1cn(-c2ccccc2)nc1-c1ccc(Cl)cc1 | -12 | u | 4.7µM* | x | x | -2
OCCOCCNc1ncnc2nc[nH]c12 | -8 | -1% | -3% | x | x | -2
O=C(O)c1cc(/C=C/c2ccc(N3CCOCC3)c([N+](=O)[O-])c2)nc2ccccc12 | -9 | 88% | 26% | x | x | -4
CCN1C=CC(=C2C(=O)c3ccccc3C2=O)C=C1 | -32 | u | u | 1.8µM* | 0.65µM* | -9
O=C(O)c1ccc2c(c1)C(=O)N(c1cccc(-c3nc4ccccc4s3)c1)C2=O | 61* | u | 97% | u | -19%[46.1 µM] | 49*
COc1ccc(C(=O)Nc2cccc(NC(=O)c3cccs3)c2)cc1OC | 23* | -18% | -18% | x | x | 20*
CCOC(=O)CC1C(=O)NCCN1S(=O)(=O)c1cc(Cl)c(Cl)cc1Cl (stereo unspecified) | -13 | 47% | 30% | 1.6µM* | -12% | -3
On1c(-c2ccccc2)nc2ccccc21 | 40 | 8% | -22% | 5% | 2% | 13
Cc1cccc(-n2ccnc2SCC(=O)Nc2ccc3c(c2)OCCO3)c1 | -2 | u | 2% | 20% | 8% | 27*
O=C(CSCc1ccccc1F)NCc1ccccc1 | 72 | -23% | 253% | u | x | 44*
O=C(NCCc1ccc(Cl)cc1)C1CCN(c2cnccn2)CC1 | -7 | 31% | -23% | -5% | 6% | 0
O=[N+]([O-])c1ccc(C2=NN(c3ccccc3)C(c3ccco3)C2)cc1 (stereo unspecified) | 60* | u | u | -1% | 10% | 34*
O=[N+]([O-])c1ccc(N2CCCCC2)cn1 | 33 | 15% | -2% | x | x | 26
Cc1ccc(C(=O)C(C(=O)/C=C/c2ccccc2)=C2SCCCS2)cc1 | 40 | 9.3µM* | 5.2µM* | u | 22µM* | 20*
Cc1ccc(-c2cc(C(=O)NCc3ccccn3)c3ccccc3n2)cc1C | 66* | -8% | 8.3µM* | u | u | 31*
COc1cc2cc(C(=O)NCCc3ccccc3)[nH]c2cc1OC | 25 | u | 8% | 25% | -14% | 12
O=C(CN1CCN(c2ncccn2)CC1)N(Cc1ccccc1)c1ccc(F)cc1 | -32 | 12µM* | -19% | -27% | -20% | -7
Cc1cccc(-n2c(O)c(C=NCc3ccccn3)c3ccccc3c2=O)c1 | -12 | -21% | -24% | 2% | -6% | -7
COc1ccc(-c2nc(=S)[nH][nH]2)cc1 | 108* | u | 89% | 11% | -10% | 13*
CCOC(=O)N1N=C(C)CC1(O)c1ccccc1 (stereo unspecified) | 3 | 25% | 26% | 4% | 2% | 6
CCCSc1nc(=O)n2cc(C)ccc2n1 | 57* | u | 89% | 16% | u | 33*

Bioassay records (PubChem BioAssay)
